Drawing on PubChem BioAssay AID1851 (National Center for Advancing Translational Sciences (NCATS), 2009), this text covers activity, negative = inhibition and AC50 for 91 molecules.

Values joined by “and” are separate entries in the source; they are usually repeats but may differ in a detail not shown here. Equal entries are not always repeated. Among all 16,000 compounds or so, about 2,600 (16%) were called active. About 20% were inconclusive and are not listed. Shown is part of a subset that was picked to be rich in actives. Unmarked numbers belong to inactive results. The call rests on the fitted dose curve; in most records, active means well fitted curve in the direction sought with a large enough effect; inconclusive means small, poorly fitted or top-dose-only effect, or effect the other way; inactive means no such curve, though single readings can be large or run the other way.
On the % scale 0 is the no-effect control and ±100 the full control effect.

Sequence of Cytochrome P450 2D6 (Homo sapiens) (P10635 whole entry, looked up): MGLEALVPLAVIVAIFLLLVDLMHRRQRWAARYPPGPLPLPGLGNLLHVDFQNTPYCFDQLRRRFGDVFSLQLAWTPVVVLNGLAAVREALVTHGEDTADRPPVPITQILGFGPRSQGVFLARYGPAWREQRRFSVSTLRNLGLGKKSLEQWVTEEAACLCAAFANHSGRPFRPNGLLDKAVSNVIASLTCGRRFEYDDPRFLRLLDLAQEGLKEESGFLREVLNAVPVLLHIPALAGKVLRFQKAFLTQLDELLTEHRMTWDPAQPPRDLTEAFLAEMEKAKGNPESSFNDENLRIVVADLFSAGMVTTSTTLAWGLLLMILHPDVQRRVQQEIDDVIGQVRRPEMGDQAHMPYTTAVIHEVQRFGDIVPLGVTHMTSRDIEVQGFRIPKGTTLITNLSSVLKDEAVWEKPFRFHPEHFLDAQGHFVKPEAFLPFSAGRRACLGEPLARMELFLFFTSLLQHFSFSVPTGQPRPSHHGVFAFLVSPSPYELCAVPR

The assay has as its target Cytochrome P450 2D6 (Homo sapiens) (UniProt P10635). As to the kind of experiment: Cytochrome panel assay with activity outcomes. The following applies: recombinant CYP, pro-luciferin dealkylation, luminescence, p450-cyp2d6; series mostly up to 57.1 µM.
For the molecule `C[C@H](Br)C(=O)c1ccc2cc(Br)c3ccccc3c2c1`, the activity, negative = inhibition was 8.29% [at 11.4 µM].
Take `O=[N+]([O-])c1ccc2nc(N3CCNCC3)ccc2c1`: the AC50 result is “inactive”.
With `Nc1ccc(S(=O)(=O)c2ccc(NCN3C(=O)NC(=O)C(=O)C3=O)cc2)cc1`, the activity, negative = inhibition is 4.3% [at 11.4 µM].
`Cc1cc(C(C)(C)C)cc(C)c1CC1=NCCN1`: the AC50 is 31.6 µM (active) and 3.98 µM (active).
The same measure, in the same setting: for `C=CCN1C[C@H](C)N([C@H](c2ccc(C(=O)N(CC)CC)cc2)c2cccc(O)c2)C[C@H]1C` the value was “inactive”; for `Cc1oc(-c2ccccc2F)nc1CS(=O)CC(=O)N1CCC2(CC1)OCCO2` (stereo unspecified), “inactive”.
`CCC1(C)CC(=O)NC(=O)C1`: the AC50 entry is “inactive”.
On the same count and under the same terms, next, `O=C1NCN(c2ccccc2)C12CCN(C[C@H]1COc3ccccc3O1)CC2`: 0.0631 µM (active).
In the case of `O=C(Oc1ccccc1)N1CCC2(CC1)CN(C(c1ccccc1)c1ccccc1)C2`, the concentration at half-maximal activity (AC50) is 7.94 µM (active).
On the same count and under the same terms, for `O=C(O)CNC(=O)[C@@H](CS)Cc1ccccc1` the value was “inactive”.
On the same count and under the same terms, next, `C[C@@H]1O[C@@H](O[C@H]2C[C@@H](O)[C@]3(CO)[C@@H]4[C@@H](O)C[C@]5(C)[C@H](C6=CC(=O)OC6)CC[C@@]5(O)[C@H]4CC[C@@]3(O)C2)[C@H](O)[C@H](O)[C@@H]1O`: “inactive”.
Take `C[C@@]12CC[C@H]3[C@@H](CC=C4C[C@H](OS(=O)(=O)O)CC[C@]43C)[C@H]1CCC2=O`: the AC50 entry was “inactive”.
Turning to `O=C(O)/C=C\c1ccc[c]([Sb](=[O])([OH])[OH])c1`, the activity, negative = inhibition is -6.51% [at 11.4 µM].
Turning to `COc1cc2c(cc1OC)[C@]13CC[N@+]4(C)CC5=CCO[C@H]6CC(=O)N2[C@@H]1[C@@H]6[C@@H]5C[C@]34O`, the activity, negative = inhibition is -2.44% [at 11.4 µM].
Turning to `O=C(c1ccccc1F)c1cn(CC(=O)N2CCOCC2)c2ccccc12`, the AC50 entry was “inactive”.
On the same count and under the same terms, next, `O=C(O)[C@@H]1C[C@H]1[C@@H](NP(=O)(c1ccccc1)c1ccccc1)c1ccccc1`: “inactive”; `Ic1ccccc1CN[C@@H]1C2CCN(CC2)[C@H]1C(c1ccccc1)c1ccccc1`: 0.0631 µM (active).
`CCOC(=O)C1=C(C)OC(N)=C(C#N)C12C(=O)N(C)c1ccccc12` (stereo unspecified): the AC50 result is “inactive”.
Take `c1ccc2sc(C3(N4CCCCC4)CCCCC3)cc2c1`: the AC50 was 12.6 µM (active) and 3.16 µM (active).
For `COc1ccc(NC(=O)N2CC[C@@]3(CCCN(C(=O)Oc4ccccc4)C3)C2)cc1`, the AC50 was 6.31 µM (active).
On the same count and under the same terms, for `COc1ccc2c(c1OC)C(=O)O[C@H]2[C@H]1c2cc3c(cc2CCN1C)OCO3` the value was “inactive”.
Turning to `Nc1nc(N)c(N=Nc2ccc([As](=O)(O)O)c(O)c2)c(N)n1`, the activity, negative = inhibition is 12.7% [at 11.4 µM].
Same read-out and setting: next, `C[N+]1(C)C2CC[C@H]1CC(OC(=O)[C@@H](CO)c1ccccc1)C2` (stereo partly specified): 12% [at 11.4 µM]; `C[C@H](Br)C(=O)N[C@H](CO)C(=O)O`: 5.11% [at 11.4 µM].
With `NC[C@H](O)c1cc(O)c(O)cc1F`, the AC50 entry is “inactive”.
As for `N[C@@H](CSC1c2ccccc2-c2ccccc21)C(=O)O`, the activity, negative = inhibition was -14.3% [at 11.4 µM].
On the same count and under the same terms, for `CC(C)[C@@]1(NC(=O)[C@@H]2C[C@H]3c4cccc5[nH]cc(c45)C[C@@H]3N(C)C2)O[C@]2(O)[C@H]3CCCN3C(=O)[C@H](Cc3ccccc3)N2C1=O` the value was -17.6% [at 25.6 µM].
Take `CCCCCCN=Cc1c(O)n(C)c(=O)n(C)c1=O`: the AC50 entry is “inactive”.
Consider `O=C(O)/C=C(\CC(=O)O)C(=O)O`, for which the activity, negative = inhibition is -1.58% [at 11.4 µM].
Consider `C1CCc2nnnn2CC1`, for which the AC50 entry was “inactive”.
Same read-out and setting: for `CN(C(=O)Cc1ccccc1)[C@H](CN1CCCC1)c1ccccc1` the value was 3.16 µM (active); for `COC(=O)C[C@](O)(CCCC(C)(C)O)C(=O)O[C@@H]1C(OC)=C[C@]23CCCN2CCc2cc4c(cc2[C@H]13)OCO4`, “inactive”.
Turning to `NCC[C@H](O)C(=O)N[C@H]1C[C@@H](N)[C@@H](O[C@H]2O[C@@H](CN)[C@@H](O)[C@@H](O)[C@@H]2N)[C@@H](O[C@H]2O[C@@H](CO)[C@@H](O)[C@@H]2O)[C@@H]1O`, the AC50 entry is “inactive”.
The same measure, in the same setting: next, `CCCCCCCC/C=C\CCCCCCCC(N)=O`: “inactive”; `C=CCN1C[C@H](C)N([C@H](c2ccc(C(=O)N(CC)CC)cc2)c2cccc(OC)c2)C[C@H]1C`: 1.58 µM (active).
With `c1ccc(CN2CCC3(CCc4ccccc43)CC2)cc1`, the AC50 was 0.00631 µM (active).
On the same count and under the same terms, for `CCC12C=CCN3CCC4(c5cc(Br)c(OC)cc5N(C)C4C(O)(C(=O)OC)C1OC(C)=O)C32` (stereo unspecified) the value was 2.51 µM (active); for `O=c1cccc2n1CC1CNC[C@H]2C1`, “inactive”; for `COc1cc(C=C(C#N)C#N)cc(O)c1O`, “inactive”.
For `O=C(CNS(=O)(=O)c1cccs1)N1CCC2(CC1)OCCO2`, the AC50 entry was “inactive”.
As for `CC[C@H]1CN2CC[C@@H]1C[C@H]2[C@@H](O)c1ccnc2ccc(OC)cc12`, the AC50 is 3.16 µM (active).
With `O=C(Nc1ccc(F)cc1F)c1cccnc1Oc1cccc(C(F)(F)F)c1`, the AC50 result is “inactive”.
For the molecule `Cc1cc(C)c(-n2c(O)c(C=NCCN3CCOCC3)c(=O)[nH]c2=O)c(C)c1`, the AC50 result was “inactive”.
On the same count and under the same terms, for `Oc1ccc2[nH]cc(CCCCN3CC=C(c4ccccc4)CC3)c2c1` the value was “inactive”; for `NCCc1ccc(S(=O)(=O)F)cc1`, 39.8 µM (active).
On the same count and under the same terms, for `CC(Oc1ccc(-c2ccccc2)cc1)C(=O)O` (stereo unspecified) the value was “inactive”.
On the same count and under the same terms, next, `NCc1cc(=O)[nH]o1`: “inactive”.
As to `CCN1CCN(Cc2cc(OC)c(OC)cc2[N+](=O)[O-])CC1`, the concentration at half-maximal activity (AC50) is 6.31 µM (active).
As to `S=C(Nc1ccc(Cl)cc1)NC1CC2CCCC(C1)N2C1CCCC1` (stereo unspecified), the AC50 is 0.501 µM (active).
On the same count and under the same terms, for `C=C1[C@@H](O)C2C=CC[C@H](C)C(=O)[C@@](C)(O)C=C[C@@H](OC(C)=O)[C@@]23C(=O)N[C@H](Cc2ccccc2)[C@@H]3[C@@H]1C` (stereo partly specified) the value was “inactive”.
`NCCSC(c1ccccc1)c1ccccc1`: the AC50 is 0.794 µM (active).
The same measure, in the same setting: for `Cc1ccc(N(C)C(=O)Oc2cccc3ccc(C)nc23)cc1` the value was “inactive”; for `N[C@H](C(=O)O)c1cc(=O)[nH]o1`, “inactive”; for `CN1C(=O)C(C2c3ccccc3C(=O)N2Cc2ccc([N+](=O)[O-])cc2)C(=O)N(C)C1=O` (stereo unspecified), “inactive”.
For `c1cnc(N2CC[C@@]3(CCCNC3)C2)nc1`, the concentration at half-maximal activity (AC50) was 7.94 µM (active).
Consider `CC12CN3CC(C)(CN(C1)C31CCSCC1)C2=O`, for which the AC50 entry was “inactive”.
With `CC(=O)OCC1=C(C(=O)O)N2C(=O)[C@@H](N)[C@@H]2SC1`, the AC50 result is “inactive”.
With `O=C(Nc1ccc(Cl)cc1C(=O)c1ccccc1Cl)c1ccco1`, the AC50 result was “inactive”.
The same measure, in the same setting: for `C(=NC12CN3CN(CN(C3)C1)C2)c1cccs1` the value was “inactive”; for `O=C(C[n+]1ccc2ccccc2c1)c1ccc2ccc3ccccc3c2c1`, 0.794 µM (active).
Still for that read-out and setting: next, `C[C@]1(C(=O)O)[C@@H]2CC[C@@H](O2)[C@@]1(C)C(=O)O`: “inactive”.
As for `C[C@H]1[C@H](NC(=O)/C(=N/OC(C)(C)C(=O)O)c2csc(N)n2)C(=O)N1S(=O)(=O)O` (stereo in doubt), the AC50 result is “inactive”.
Still for that read-out and setting: next, `N=C1c2ccccc2CN1NC(=O)c1ccc(Cl)cc1`: 0.794 µM (active).
The same measure, in the same setting: next, `NC(=O)c1ccc(-c2nc(-c3ccc4c(c3)OCO4)c(-c3ccccn3)[nH]2)cc1`: 12.6 µM (active).
Consider `COc1ccc2[nH]c3c(c2c1)CCN=C3C`, for which the AC50 was 0.631 µM (active).
Same read-out and setting: for `O=c1c(O)c(-c2cc(O)c(O)c(O)c2)oc2cc(O)cc(O)c12` the value was “inactive”; for `COc1ccn(C)c(=O)c1C#N`, “inactive”.
Regarding `COc1cc2c(cc1OC)[C@@]13CCN4C=C5CCO[C@H]6CC(=O)N2[C@@H]1[C@@H]6[C@H]5C[C@H]43`, the activity, negative = inhibition is 9.01% [at 11.4 µM].
With `COc1ccc(CNC(=O)/C=C\c2ccc3[nH]cc(CCN(C)C)c3c2)cc1`, the AC50 entry is “inactive”.
On to `NC(=O)c1cc(N2CC2)c([N+](=O)[O-])cc1[N+](=O)[O-]`, for which the AC50 entry was “inactive”.
As for `CC(=O)NCCc1c[nH]c2ccccc12`, the AC50 entry was “inactive”.
For the molecule `Cc1ccc(-c2nc3ccccc3c(=O)n2-c2ncccc2C)cc1`, the AC50 entry was “inactive”.
As for `Oc1cccc2cccnc12`, the activity, negative = inhibition is 8.63% [at 11.4 µM].
`O=C(O)[C@H]1[O][Sb][O][C@@H](C(=O)O)C1O` (stereo partly specified): the activity, negative = inhibition is -8.1% [at 11.4 µM].
With `O=[As](O)(O)c1ccc2nc3cc([As](=O)(O)O)ccc3nc2c1`, the activity, negative = inhibition was 14.5% [at 11.4 µM].
As to `COc1ccc(-n2nc(C(F)(F)F)cc2-c2ccc(Cl)cc2)cc1`, the AC50 result is “inactive”.
In the case of `COc1cc2c(cc1O)[C@H]1Cc3ccc(OC)c(O)c3CN1CC2`, the AC50 was 0.0316 µM (active).
The same measure, in the same setting: for `NC(=O)CN1C[C@@H](O)CC1=O` the value was “inactive”.
`Cc1ccc(C2(c3ccc(C)c(O)c3C)CCN(C)CC2)c(C)c1O`: the activity, negative = inhibition is -18.9% [at 11.4 µM].
Turning to `C[C@]12CCC3c4ccc(OCC(=O)O)cc4CCC3C1CCC2=O` (stereo partly specified), the activity, negative = inhibition was 12.6% [at 11.4 µM].
In the case of `CN1C(=O)CCS(=O)(=O)[C@H]1c1ccc(Cl)cc1`, the AC50 result was “inactive”.
Regarding `COCCCN1Cc2ccccc2C1=N`, the AC50 was 12.6 µM (active).
Same read-out and setting: for `CS(=O)c1ccc(-c2nc(-c3ccc(F)cc3)c(-c3ccncc3)[nH]2)cc1` (stereo unspecified) the value was “inactive”; for `N#C/C(=C\c1ccc(O)c(O)c1)C(N)=S`, “inactive”.
Take `Fc1ccc(C(OCCN2CCN(C/C=C\c3ccccc3)CC2)c2ccc(F)cc2)cc1`: the AC50 was 7.94 µM (active).
On the same count and under the same terms, next, `O=C1NCN(c2ccccc2)C12CCN(CCCOc1ccc(F)cc1)CC2`: 0.158 µM (active).
The same measure, in the same setting: for `CC(C)C(=O)N1C2CCC1CC(O)(c1ccc(F)cc1)C2` (stereo unspecified) the value was “inactive”.
As for `C[C@@H]1[C@H]2C=C[C@@H]1[C@@H](c1c3ccc(=O)c(O)c-3oc3c(O)c(O)ccc13)[C@@H]2C(=O)O`, the activity, negative = inhibition was 2.68% [at 11.4 µM].
Turning to `CCCCCCCCCCCCCC(=O)O[C@H]1[C@@H](C)[C@@]2(O)[C@@H](C=C(CO)C[C@]3(O)C(=O)C(C)=C[C@@H]23)C2C(C)(C)[C@]21OC(C)=O` (stereo partly specified), the AC50 result was “inactive”.
As to `C/C(=C\c1ccc(N(C)C)cc1)[N+](=O)[O-]`, the AC50 entry was “inactive”.
With `c1ccc(CCN2CCCCCC2)nc1`, the activity, negative = inhibition is -18.4% [at 11.4 µM].

As a reminder, the AC50 is the midpoint of the concentration-response curve, whichever way the signal moves.
